Among the data in PubChem BioAssay (EPA / NIEHS) are outcome and AC50 values, retold here.

Assay [1] is described as follows: VALA_TUBIPS_Agonist_TubuleLength: VALA Sciences human iPS-derived Endothelial Tubule Formation (TUBIPS) Agonism Assay (AID 2284311). As for the experimental part: VALA_TUBIPS_Agonist is a cell-based, multiplexed assay that uses human iPS-derived endothelial cells (iPSC). Measurements were taken 72 hours after chemical dosing in a 96-well plate.VALA_TUBIPS_Agonist_TubuleLength is the one of two assay components measured from the VALA_TUBIPS_Agonist assay. It is designed to make measurements of tubulogenesis, a form of morphology reporter, as detected with fluorescence intensity signals by HCS Fluorescent Imaging technology. This VALA_TUBIPS1 assay was designed to detect chemical activation of tubulogenesis, i.e. agonism.Data from the assay component VALA_TUBIPS_Agonist_TubuleLength was analyzed at the endpoint, VALA_TUBIPS_Agonist_TubuleLength, in the positive analysis fitting direction relative to DMSO as the negative control and baseline of activity. Using a type of morphology reporter, gain-of-signal activity can be used to understand developmental effects. To generalize the intended target to other relatable targets, this assay endpoint is annotated to the neurodevelopment intended target family, where the subfamily is tubulogenesis.
This HUVEC-HDF assay was designed to detect chemical suppression of tubulogenesis, i.e. antagonism. […]

For another assay, the system named is IYD (gene 389434). The assay is described as follows: CCTE_GLTED_hIYD: CCTE's human Iodotyrosine Deiodinase (xIYD) Inhibition Assay, Great Lakes Toxicology and Ecology Division (GLTED) Lab (AID 2284317).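 Further: cell-free human IYD enzyme made in baculovirus insect cells; iodide freed from monoiodotyrosine measured by cerium arsenite color change at 420 nm.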 The essentials: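 Absorbance change at 420 nm from the iodide-catalysed cerium-arsenic reaction reports free iodide released by human IYD from monoiodotyrosine. Enzyme, substrate and chemical are incubated 3 h; loss of signal is fitted relative to DMSO baseline.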

A short description of assay [2]: VALA_MIGHUV1_ScratchOnly_CellCount: Viability Assessment in the VALA Sciences human Umbilical Vein Endothelial Cell Migration (MIGHUV) Assay, Scratch Wound Inhibited Recovery (AID 2284327). The protocol: VALA_MIGHUV1_ScratchOnly is a cell-based, multiplexed assay that uses umbilical vein-derived endothelial cells (HUVEC). Measurements were taken 24 hours after chemical dosing in a 96-well plate.VALA_MIGHUV1_ScratchOnly_CellCount is the one of two assay components measured from the VALA_MIGHUV1_ScratchOnly assay. It is designed to make measurements of viability, a form of viability reporter, as detected with fluorescence intensity signals by HCS Fluorescent Imaging technology. Data from the assay component VALA_MIGHUV1_ScratchOnly_CellCount was analyzed at the endpoint, VALA_MIGHUV1_ScratchOnly_CellCount, in the positive analysis fitting direction relative to DMSO as the negative control and baseline of activity. Using a type of viability reporter, loss-of-signal activity can be used to understand viability. To generalize the intended target to other relatable targets, this assay endpoint is annotated to the cell cycle intended target family, where the subfamily is cell count.
Cells were seeded on 384-well microplates (day-0) at a density of 9000 cells per well for detection of wound area recovery or 4000 cells per well for detection of beta-catenin (CTNB) immunoreactivity and incubated in Endothelial Cell Growth Medium (CAI, San Diego; catalog 211-500). After 24 hours of culture, the HUVEC plates were scratched using a custom scratch head with the Bravo liquid handling system. […]

Assay [3] in a line: CCTE_Mundy_HCI_iCellGluta_NOG_NeuriteLength: CCTE's Neurite Outgrowth Assay in iCellGluta cells for Neurite Length, Mundy Lab (AID 2284318). The method in brief:
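Automated high-content imaging of betaIII-tubulin (Alexa Fluor-488) and Hoechst-stained cells gave neurite length, normalized to the DMSO baseline.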

The nature of assay [4]: CCTE_Mundy_HCI_iCellGluta_NOG_NeuronCount: CCTE's Neurite Outgrowth Assay in iCellGluta cells for Neuron Count, Mundy Lab (AID 2284340).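 Further: cells fixed about 48 h after compound addition.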 As for the experimental part: CCTE_Mundy_HCI_iCellGluta_NOG is a multiplexed, cell-based-readout assay that uses iCell GlutaNeurons from FUJIFILM Cellular Dynamics, Inc. (FCDI), human glutamatergic enriched neurons derived from induced pluripotent stem (iPS) cells, with measurements taken at 50.33 hours after chemical dosing in a microplate: 96-well plate.CCTE_Mundy_HCI_iCellGluta_NOG_NeuronCount is one of four components of the CCTE_Mundy_HCI_iCellGluta_NOG assay. It measures cell viability related to number of neurons using High Content Imaging of fluorescently labelled markers.Data from the assay component CCTE_Mundy_HCI_iCellGluta_NOG_NeuronCount was analyzed at the endpoint CCTE_Mundy_HCI_iCellGluta_NOG_NeuronCount in the positive analysis fitting direction relative to DMSO as the negative control and baseline of activity. Using a type of viability reporter, loss-of-signal activity can be used to understand developmental effects.
Exposure starts 2 hours post-plating by adding 10 ul of the working solution to 90 ul of media in the wells for a 1/10 dilution. […] A Cellomics ArrayScan VTi HCS Reader is used for automated image acquisition and analysis of neurite outgrowth.

Each structure is given as a SMILES string. Inconclusive results are not listed. Activity calls are given as the source filed them. How the source made its calls: active means hit-call score of the fitted dose curve at least 0.9, where 1 is the maximum; inconclusive means response in the unintended direction; inactive means score below 0.9.

On to `OC[C@@H](O)[C@@H](O)[C@H](O)[C@H](O)CO`, for which the outcome in assay [1] was inactive. Regarding `CCCCC(CC)COC(=O)CC(C(=O)OCC(CC)CCCC)S(=O)(=O)O` (stereo not given), in assay [1], the outcome was inactive. Moreover, the AC50 in the assay with IYD (gene 389434) is 41.5 µM (active); in assay [2], 78.2 µM (active). In the case of `COc1cc(S(=O)(=O)O)c(C)cc1N=Nc1c(O)ccc2cc(S(=O)(=O)O)ccc12`, in the assay on IYD (gene 389434), the AC50 is 154 µM (active). For the compound `C[Si]1(C)O[Si](C)(C)O[Si](C)(C)O[Si](C)(C)O1`, the compound was classed as inactive in assay [3] and in assay [4]. `CC(=O)Oc1ccccc1C(=O)O`: the call in assay [3] and in assay [4] was inactive. As for `Oc1ccc2ccccc2c1N=Nc1ccccc1`, the compound was called inactive in assay [2].

One may read the AC50 as the concentration at which the activity in the assay is half-maximal.
